The record followed here is PubChem BioAssay AID493216 (National Center for Advancing Translational Sciences (NCATS), 2011).

Active and inactive are the calls of the source. The call rests on the fitted dose curve.

Sequence of Polyunsaturated fatty acid lipoxygenase ALOX12 (Homo sapiens) (P18054 whole entry, looked up): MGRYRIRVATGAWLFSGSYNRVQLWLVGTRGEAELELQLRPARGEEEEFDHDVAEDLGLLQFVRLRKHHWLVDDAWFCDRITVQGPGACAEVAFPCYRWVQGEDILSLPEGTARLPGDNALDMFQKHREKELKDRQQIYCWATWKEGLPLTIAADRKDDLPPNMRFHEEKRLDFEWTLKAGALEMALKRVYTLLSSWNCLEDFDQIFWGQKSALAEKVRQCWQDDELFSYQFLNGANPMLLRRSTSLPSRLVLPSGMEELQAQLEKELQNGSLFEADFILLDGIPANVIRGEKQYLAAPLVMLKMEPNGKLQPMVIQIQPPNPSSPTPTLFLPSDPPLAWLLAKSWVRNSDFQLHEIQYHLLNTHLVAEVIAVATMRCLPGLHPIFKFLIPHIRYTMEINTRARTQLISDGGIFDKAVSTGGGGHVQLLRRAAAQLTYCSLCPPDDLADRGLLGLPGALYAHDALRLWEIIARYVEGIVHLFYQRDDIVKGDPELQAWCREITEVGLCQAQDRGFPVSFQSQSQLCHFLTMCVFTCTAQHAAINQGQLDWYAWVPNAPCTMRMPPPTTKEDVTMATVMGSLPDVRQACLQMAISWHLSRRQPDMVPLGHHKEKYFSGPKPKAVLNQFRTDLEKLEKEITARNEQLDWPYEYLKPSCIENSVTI

The test addresses Polyunsaturated fatty acid lipoxygenase ALOX12 (Homo sapiens) (UniProt P18054). Description: Inhibitors of 12-hLO (12-human lipoxygenase): Cuvette-Based Hit Assay for Validation of Followup Compounds. To be noted: purified 12-hLO, cuvette absorbance 234 nm. On the procedure:
The enzyme activity of 12-hLO was determined by a direct measurement of product formation by monitoring the absorbance at 234 nm in a 2 mL cuvette. IC50 values of inhibitors were obtained by measuring the enzymatic rate at a variety of concentrations (Carroll et al, Segraves et al). This assay was used to validate actives or inconclusive putative inhibitors identified in the primary screen (see related BioAssay AIDs). Assay Provider: Holman, T.R., University of California, Santa Cruz Screening Center PI: Austin, Christopher P. Screening Center: NIH Chemical Genomics Center
For control experiments, 2 mL of substrate buffer (10 uM arachidonic acid / 25 mM HEPES / 0.01% (v/v) Triton X-100, pH 8.0) was aliquoted in a cuvette with a magnetic stir bar. After equilibrium was ensured, an aliquot of inhibitor solvent was added (DMSO), and equilibrium was once again assured. The reaction was started by adding enzyme to the cuvette and the reaction was followed until completed. The inhibition experiments were performed as above, except the actual inhibitory compound was added instead of vehicle. To achieve an IC50, typically 5 concentrations of the inhibitor were studied. If the inhibitor concentration was constant, then five different reaction volumes were used. Step \ Parameter \ Value \ Description 1; UV-Vis; 234 nm; Equilibration 2; Reagent; 2 mL; Substrate buffer 3; UV-Vis; 234 nm; Equilibration 4; Reagent; varies; Compound 5; UV-Vis; 234 nm; Equilibration 6; Reagent; 50-200 nM; Enzyme 12-hLO 7; UV-Vis; 234 nm; Enzymatic reaction Step \ Notes 1; Blank cuvette to air. 2; 10 uM AA, 25 mM HEPES, 0.01% Triton X-100, pH 8. 3; No change in absorbance ensured. 4; Compound vehicle or compound in various concentrations depending on potency. 5; No change in absorbance ensured. 6; Enzyme concentration to achieve reaction rate between 0.02 and 0.04 AU/s. 7; Enzymatic reaction visualized until completion.
For the compound `COc1ccc(-c2[nH]ncc2-c2ccc(Cl)cc2)c(O)c1`, the Potency was 28.6 µM (active).
To `COc1ccc(-c2n[nH]c(C)c2-c2ccc(Cl)cc2)c(O)c1` belongs 19.4 µM (active); to `Cc1nc(N)sc1-c1csc(N(C)c2ccc(O)cc2)n1`, 15.6 µM (active); to `Oc1ccccc1-c1cc(-c2cccc(F)c2)n[nH]1`, 18.9 µM (active).
To `COc1cc(CNc2ccc(N3CCCC3)cc2)ccc1OCc1ccccc1` belongs 25 µM (active); to `Cc1oc2c(O)c(O)ccc2c(=O)c1-c1cnn(-c2ccccc2)c1`, 15.5 µM (active); to `COc1cccc(-c2cnc(NCc3cc(Cl)ccc3O)n2C)c1`, 32.7 µM (active).
For `CC(Oc1ccc(Cl)cc1Cl)C(=O)NC1=NN(c2ccccc2)C(=O)C1` (stereo not given), the Potency was 15.5 µM (active).
Then `Oc1ccc(-c2nc(-c3ccc(O)c(O)c3)cs2)cc1`, with 0.7 µM (active); and `CCOc1ccc(-c2[nH]ncc2Oc2cccc(OC)c2)c(O)c1`, with 28.1 µM (active); and `COc1ccc2nc(NC(=O)c3cccc(OCc4c(C)noc4C)c3)sc2c1`, with 36.7 µM (active).
To `Oc1ccc(Cl)cc1-c1cc(-c2ccco2)[nH]n1` belongs 21.5 µM (active); to `Cc1ccc(C(=O)Nc2nnc(-c3ccco3)o2)cc1`, 6.52 µM (active); to `CCc1cc(-c2n[nH]c(C)c2Oc2ccc(C(C)C)cc2)c(O)cc1O`, 20.2 µM (active).
As for `CC1=NN(c2ccc(Cl)cc2)C(=O)C1C(c1cccc(O)c1)c1c(C)[nH]n(-c2ccc(Cl)cc2)c1=O` (stereo not given), the Potency is 7.55 µM (active).
On to `COc1cc(CNc2ccc(O)cc2)cc(Br)c1OCc1ccccc1F`, for which the Potency is 24.1 µM (active).
For `CCCOC(=O)c1ccc(Oc2cn[nH]c2-c2ccc(OC)cc2O)cc1`, the Potency was 26.8 µM (active).
To `CCCOC(=O)c1ccc(Oc2c(-c3ccc(O)cc3O)n[nH]c2C)cc1` belongs 16.7 µM (active).
Turning to `O=C(/C=C/c1ccc(O)c(O)c1)c1ccc(S(=O)(=O)N2CCCCCC2)cc1`, the Potency was 27.2 µM (active).
Take `Cc1ccc(C(=O)/C=C/c2c[nH]c3ccccc23)cc1`: the Potency was 34.6 µM (active).
Take `COc1ccc(Cc2nc(C(=O)Nc3ccc(OC)cc3)cs2)cc1`: the Potency was 35.8 µM (active).
On to `Cc1[nH]nc(-c2ccc(O)cc2O)c1Oc1ccccc1`, for which the Potency is 27 µM (active).
For the compound `COc1ccc(/C=C/c2nc(-c3ccccc3O)n[nH]2)cc1`, the Potency is 18.9 µM (active).
To `CN(C)c1nccc(N(Cc2ccccc2)Cc2ccccc2)c1C#N` belongs 15.7 µM (active); to `Cc1cc(Cl)cc(Cl)c1OCC(=O)NCc1ccco1`, 20.4 µM (active).
As for `CCOC(=O)Cc1cc(=O)n(-c2nc3ccccc3s2)[nH]1`, the Potency was 22.4 µM (active).
To `COc1ccc(NC2=NCC(Cc3ccc(Br)cc3)S2)cc1` (stereo not given) belongs 36.6 µM (active); to `Cc1ccc(NC(=O)Nc2cccs2)c(Cl)c1`, 22.4 µM (active); to `N#CC1=C(N)Oc2n[nH]c(-c3cccs3)c2C1C1CCCCC1` (stereo not given), 7.69 µM (active).
Take `CSCCC(NC(=O)c1ccc(Cl)cc1)C(=O)OCC(=O)Nc1ccc(C#N)cc1` (stereo not given): the Potency is 18.3 µM (active).
On to `Cc1ccc(C(=O)Nc2nnc(-c3ccco3)o2)cc1C`, for which the Potency is 15.7 µM (active).
Then `CC1=NN(c2ccc(Cl)cc2)C(=O)C1C(c1ccccc1O)c1c(C)[nH]n(-c2ccc(Cl)cc2)c1=O` (stereo not given), with 18.9 µM (active); and `Oc1ccccc1-c1cc(-c2ccc3c(c2)OCCO3)n[nH]1`, with 31.3 µM (active); and `O=S(=O)(Nc1ccc(O)c(Sc2nc3ccccc3s2)c1)c1ccc(Cl)cc1`, with 8.77 µM (active).
Regarding `Oc1ccccc1-c1cc(-c2ccccc2Cl)[nH]n1`, the Potency was 16 µM (active).
To `c1ccc(-c2nc(NCc3cccnc3)c3oc4ccccc4c3n2)cc1` belongs 14 µM (active); to `CCc1cc(-c2[nH]ncc2-c2ccc3c(c2)OCO3)c(O)cc1O`, 22.2 µM (active); to `Cc1cc(C)c2cc(CN(Cc3nnnn3C3CCCCC3)CC3CCCO3)c(=O)[nH]c2c1` (stereo not given), 26.9 µM (active).
`O=C(CSc1n[nH]c(-c2ccccc2)n1)c1ccc(O)c(O)c1`: the Potency was 24.2 µM (active).
To `COc1ccc(C(Nc2ccccn2)c2c(NC(=O)c3ccco3)sc(C)c2C)cc1` (stereo not given) belongs 23.2 µM (active).
